A short description of assay [1]: CCTE_Padilla_ZF_144hpf_TERATOSCORE: (Legacy) CCTE's 144 Hour Post-fertilization zebrafish Assay Teratoscore, Padilla Lab (AID 2283679).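 For AC50: zebrafish embryos with chorions exposed by immersion from 6-8 hpf to 5 dpf with daily renewal; teratogenicity score from eye scoring of death hatching and malformations at 144 hpf; higher score means more developmental defects relative to DMSO baseline.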 The method in brief:
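Larvae scored by eye at 144 hpf for death, hatching and malformations after a day in clean Hanks'. Before that, daily-renewed exposure at 80 uM (0.4% DMSO, 26C) from roughly 6-8 hpf through 5 dpf, 4 embryos per chemical.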

A short description of assay [2]: STM_H9_OrnithineISnorm_perc: Stemina devTOX quickPredict H9 human embryonic stem cell (hESC)-based Assay for Ornithine (ORN) Metabolite Biomarker, Normalized (AID 2283712).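 Note: ornithine released into spent medium during last day measured by mass spectrometry.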 A digest of the protocol:
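Cells: undifferentiated H9 hESC. Dosing: 72 h, media replaced every 24 h. Sample: final 24-h conditioned media, 40% acetonitrile. Read: UPLC-HRMS ornithine area vs 13C standard, % DMSO control.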

A short description of assay [3]: STM_H9_CystineISnorm_perc: Stemina devTOX quickPredict H9 human embryonic stem cell (hESC)-based Assay for Cystine (CYSS) Metabolite Biomarker, Normalized (AID 2283713). The method in brief: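 Secreted cystine was measured by UPLC-HRMS in H9 hESC medium after 72h compound exposure with 24-hourly replenishment. Values are standard-normalized areas relative to 0.1% DMSO.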

A short description of assay [4]: STM_H9_OrnCyssISnorm_ratio: Stemina devTOX quickPredict H9 human embryonic stem cell (hESC)-based Assay for Ornithine (ORN):Cystine (CYSS) Ratio (AID 2283714; active = hit-call score of the fitted dose curve at least 0.9, where 1 is the maximum). A digest of the protocol: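 Steps: H9 hESCs in pluripotent state dosed 72h, medium plus compound renewed every 24h; conditioned medium from the final 24h deproteinized in 40% acetonitrile; ORN and CYSS quantified by UPLC-HRMS with C13 spike-ins; ratio relative to vehicle.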

The nature of assay [5]: CEETOX_H295R_MTT_cell_viability: Viability Assessment in the CeeTox HT-H295R MTT Assay (AID 2283718).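 For AC50: curve fitted both ways so AC50 may mark viability loss or gain.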 A digest of the protocol:
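MTT reduction (0.5 mg/ml, 4 h at 37 C; absorbance at 570 and 650 nm) gave viability as background-corrected percent change versus controls. H295R cells had 48 h forskolin (10 uM) prestimulation, then 48 h chemical exposure at 0.1% DMSO.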

Assay [6] in a line: Tanguay_ZF_120hpf_ActivityScore_legacy: (Legacy) Oregon State University Tanguay Lab 120 Hour Post-fertilization zebrafish Assay Score for Activity (AID 2283742; active = hit-call score of the fitted dose curve at least 0.9, where 1 is the maximum;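 for AC50: dechorionated Tropical 5D wild-type zebrafish embryos held singly per well; static exposure from 6 hpf until 120 hpf at 28 °C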). The method in brief: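 Embryos are staged, enzymatically dechorionated at 4 hpf, placed individually at 6 hpf, then held in test chemical (0.64% DMSO) at 28C until 120 hpf. Mortality and malformations are scored by brightfield, with non-mortality endpoints skipped for dead embryos.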

Assay [7] has as its target Luciferin 4-monooxygenase (Photinus pyralis) (UniProt P08659). Put plainly: CCTE_Simmons_QuantiLum_inhib_2: CCTE's Firefly Luciferase Inhibition Assay, Simmons Lab (AID 2283767; active = hit-call score of the fitted dose curve at least 0.9, where 1 is the maximum;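 for AC50: potency for inhibitors that lower luciferase luminescence relative to DMSO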). The method in brief: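 Counter-screen for nonspecific enzyme inhibition: purified firefly luciferase incubated 30 min at 37C with chemicals up to 87.5 uM final, then luminescence measured after luciferin/dATP injection; activity fitted against DMSO baseline.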

Assay [8] in a line: ArunA_CellTiter_hNC: Viability Assessment in the ArunA Biomedical's Oris Neural Crest (hNC) Cell Migration Assay (AID 2283752; active = hit-call score of the fitted dose curve at least 0.9, where 1 is the maximum). A digest of the protocol:
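Viability of embryonic neural crest stem cells from the H9 line is scored 72 h after dosing, with DMSO as negative control and baseline. A drop in CellTiter Aqueous One signal indicates cytotoxicity.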

Assay [9] is described as follows: ArunA_Migration_hNP: ArunA Biomedical's Oris Neuroprogenitor (hNP) Cell Migration Assay (AID 2283754; active = hit-call score of the fitted dose curve at least 0.9, where 1 is the maximum). A digest of the protocol: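 Human H9-derived hNP1 neuroprogenitors on Matrigel with LIF/bFGF, plated around seeding stoppers for 16 h at 37C; stoppers removed at start of 72 h chemical exposure. Calcein-AM staining, fluorescence 494/517 nm in detection zone; loss-of-signal vs DMSO; cytochalasin D control.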

Assay [10] in a line: ArunA_Migration_hNC: ArunA Biomedical's Oris Neural Crest (hNC) Cell Migration Assay (AID 2283755; active = hit-call score of the fitted dose curve at least 0.9, where 1 is the maximum). A digest of the protocol: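 Human H9-derived neural crest stem cells, 60,000/well on Matrigel, 16 h at 37C, then 72 h chemical exposure after seeding-stopper removal. Migration into detection zone read as calcein-AM fluorescence (ex494/em517), relative to DMSO.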
Assay [11] is described as follows: ArunA_NOG_NeuriteLength: ArunA Biomedical's Neurite Outgrowth (NOG) Assay for Neurite Length (AID 2283757; active = hit-call score of the fitted dose curve at least 0.9, where 1 is the maximum). The method in brief: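 Differentiated human H9-derived neurons were exposed for 48 h from seeding, then stained with Hoechst and βIII-tubulin. Automated high-content imaging gave total neurite length per valid neuron, counting processes >10 um. Loss of signal was scored versus DMSO.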

Assay [12] in a line: ArunA_NOG_NeuritesPerNeuron: ArunA Biomedical's Neurite Outgrowth (NOG) Assay for Neurites Per Neuron (AID 2283758; active = hit-call score of the fitted dose curve at least 0.9, where 1 is the maximum). A digest of the protocol:
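Differentiated human H9-derived neurons exposed to chemicals for 48 h from seeding, then stained with Hoechst and βIII-tubulin/DyLight 488. Automated imaging counted neurites (processes >10 um) per valid neuron; loss of signal versus DMSO scored.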

Assay [13] is described as follows: ArunA_NOG_BranchPointsPerNeurite: ArunA Biomedical's Neurite Outgrowth (NOG) Assay for Branch Points Per Neurite (AID 2283759; active = hit-call score of the fitted dose curve at least 0.9, where 1 is the maximum). The method in brief:
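Automated image analysis traced neurites (processes >10 um) from valid cell bodies after Hoechst and βIII-tubulin staining. hNN cells from H9 embryonic stem cells, 48 h exposure. Fitted bidirectionally against DMSO.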

The test system of assay [14] is Thyroperoxidase (TPO), gene 445522. In words: CCTE_Simmons_GUA_TPO: CCTE's Guaiacol Assay for Thyroperoxidase (TPO) Inhibition, Simmons Lab (AID 2283750; active = hit-call score of the fitted dose curve at least 0.9, where 1 is the maximum). The method in brief:
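Porcine thyroid microsomes (25 ug) in 200mM potassium phosphate, preincubated 30 s at 37C with compound (8 concentrations, 5 nM–87.5 uM) and 35mM guaiacol; 1mM H2O2 starts reaction. Absorbance change at 450nm over first 80 s; loss of signal versus DMSO, three replicates.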

Where “and” joins values, the source holds several entries; their conditions need not be identical. Equal entries are not always repeated. Results filed as inconclusive are left out. Calls of active or inactive are those of the source. Rule for the calls, unless noted: active = hit-call score of the fitted dose curve at least 0.9, where 1 is the maximum; inactive = score below 0.9.

Sequence of Luciferin 4-monooxygenase (Photinus pyralis) (P08659 whole entry, looked up): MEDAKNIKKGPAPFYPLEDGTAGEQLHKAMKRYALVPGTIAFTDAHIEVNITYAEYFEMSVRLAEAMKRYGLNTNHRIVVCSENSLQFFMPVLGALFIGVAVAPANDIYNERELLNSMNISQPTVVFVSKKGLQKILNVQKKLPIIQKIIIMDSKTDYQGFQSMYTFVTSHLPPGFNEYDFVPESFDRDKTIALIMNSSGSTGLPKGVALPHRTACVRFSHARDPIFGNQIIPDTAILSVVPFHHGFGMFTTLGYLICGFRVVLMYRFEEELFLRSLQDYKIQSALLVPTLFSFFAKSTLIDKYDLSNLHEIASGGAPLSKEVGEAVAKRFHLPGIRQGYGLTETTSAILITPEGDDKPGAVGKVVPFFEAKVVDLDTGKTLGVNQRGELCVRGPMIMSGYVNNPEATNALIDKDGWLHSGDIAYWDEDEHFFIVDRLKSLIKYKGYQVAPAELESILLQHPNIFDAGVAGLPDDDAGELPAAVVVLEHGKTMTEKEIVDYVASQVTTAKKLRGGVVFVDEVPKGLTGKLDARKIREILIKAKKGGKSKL

`CCCCCCCCCCCCCN1CC(C)OC(C)C1` (stereo unspecified): the figures for the AC50 in assay [1], in assay [3] and in assay [4] were 90.1 µM (active), 2.78 µM (active) and 2.62 µM (active), respectively. For the same molecule, the result in assay [2], in [5] and in assay [6] was inactive.

Consider `Cc1cccc(N)c1N`, for which the AC50 (commonly the concentration giving half of the maximal activity seen) was 57 µM (active) in assay [1]; 76.4 µM (active) in [2]; 79 µM (active) in assay [3]; 74.5 µM (active) in assay [4]; 1.07 µM (active) in [5]; 44.5 µM (active) in [6]. In [7], the AC50 is 35.7 µM (active).

Regarding `Cc1cc(N=Nc2ccccc2C)ccc1N`, the results for the AC50 in [1], in [6] and in assay [7] were 7.92 µM (active), 33.3 µM (active) and 3.76 µM (active), respectively. For the same molecule, in [5], the result was inactive.

Regarding `C[N+](C)(C)CC1CO1` (stereo unspecified), the values for the AC50 in [2], in assay [3] and in [4] were 21 µM (active), 11 µM (active) and 16.5 µM (active), respectively. The molecule was classed as inactive in assay [6].

Regarding `Nc1cc(Cl)cc(C(=O)O)c1Cl`, the call in assay [1], in [6] and in assay [7] was inactive.

On to `CC(C)(OOC(C)(C)c1ccccc1)c1ccccc1`, for which the AC50 in assay [1] was 15.4 µM (active). The molecule was classed as inactive in assay [6].

As for `OCCOCCO`, the outcome in assay [1] and in assay [6] was inactive.

As for `O=P(OCCCl)(OCCCl)OCCCl`, the result in assay [2], in assay [3], in assay [5], in assay [6], in [8] and in assay [9] was inactive. In addition, the result in assay [10], in assay [11], in assay [12] and in assay [13] was inactive.

With `CCOC(=O)[C@]1(c2ccccc2)Oc2ccccc2[C@@H]1N`, the AC50 in assay [1] was 4.92 µM (active). Further, the outcome in [5], in assay [6] and in assay [7] was inactive.

As to `COP(=S)(OC)SCN1C(=O)c2ccccc2C1=O`, in assay [1], the AC50 was 52.6 µM (active). Also, the molecule was classed as inactive in [5], in assay [6] and in assay [14].

On to `O=C(N[C@H](c1ccccc1)[C@@H]1CN2CCC1CC2)c1c(Cl)ccc(C(F)(F)F)c1Cl`, for which the AC50 is 50.8 µM (active) in [1] and 28.3 µM (active) in assay [6].

For the molecule `COC(=O)c1ccccc1N`, the outcome in [1], in [6] and in assay [7] was inactive.

For the molecule `ClC1=C(Cl)[C@]2(Cl)[C@H]3[C@H]([C@@H]4C=C[C@H]3C4)[C@@]1(Cl)C2(Cl)Cl`, the AC50 in assay [1] is 976 nM (active) and 4.66 µM (active). Moreover, the outcome in assay [2], in assay [3] and in assay [6] was inactive.

Take `Cc1ccc(N)cc1`: the AC50 in assay [2] is 61.2 µM (active); in [3], 23.1 µM (active); in [4] it was 30.4 µM (active). The outcome in assay [6] and in assay [7] was inactive.

As for `CNC(=O)Oc1cccc2c1OC(C)(C)C2`, the outcome in [2], in assay [3], in assay [4] and in assay [6] was inactive. Besides, in assay [5], the AC50 is 1.52 µM (active).

`O=C(Nc1ccccc1)c1ccccc1I`: the AC50 is 5.47 µM (active) in [1] and 11.6 µM (active) in assay [6]. For the same molecule, the result in [5] was inactive.

`CCN(CC)N=O`: the result in assay [2], in assay [3] and in [6] was inactive.

Turning to `CCNS(=O)(=O)C(F)(F)C(F)(F)C(F)(F)C(F)(F)C(F)(F)C(F)(F)C(F)(F)C(F)(F)F`, the AC50 in assay [1] was 43.5 µM (active); in assay [6], 31.2 µM (active).

In the case of `CN(C)c1ccc(C(=O)c2ccc(N(C)C)cc2)cc1`, the figures for the concentration at half-maximal activity (AC50) in assay [1], in [6] and in assay [7] were 0.544 µM (active), 32.1 µM (active) and 11.6 µM (active), respectively.

Source of the values: PubChem BioAssay (EPA / NIEHS).
